Compounds with a hit are over-represented: about 2.5% of the library has one in this group of screens.
ABCB6 inh MLPCN – human ABCB6 transporter inhibition; actives 0.19% (n = 360,000); K562-ABCB6 porphyrin accumulation, flow cytometry, 1 h; stronger effect = lower value; fluorescence ratio to DMSO, % at 10 µM;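 active = fluorescence ratio to DMSO below 75%, the collection mean minus 3 SD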;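 note: signal is porphyrin accumulated inside mitochondria; 100% equals median channel fluorescence of DMSO control wells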
Target sequence (Q9NP58 whole entry, looked up): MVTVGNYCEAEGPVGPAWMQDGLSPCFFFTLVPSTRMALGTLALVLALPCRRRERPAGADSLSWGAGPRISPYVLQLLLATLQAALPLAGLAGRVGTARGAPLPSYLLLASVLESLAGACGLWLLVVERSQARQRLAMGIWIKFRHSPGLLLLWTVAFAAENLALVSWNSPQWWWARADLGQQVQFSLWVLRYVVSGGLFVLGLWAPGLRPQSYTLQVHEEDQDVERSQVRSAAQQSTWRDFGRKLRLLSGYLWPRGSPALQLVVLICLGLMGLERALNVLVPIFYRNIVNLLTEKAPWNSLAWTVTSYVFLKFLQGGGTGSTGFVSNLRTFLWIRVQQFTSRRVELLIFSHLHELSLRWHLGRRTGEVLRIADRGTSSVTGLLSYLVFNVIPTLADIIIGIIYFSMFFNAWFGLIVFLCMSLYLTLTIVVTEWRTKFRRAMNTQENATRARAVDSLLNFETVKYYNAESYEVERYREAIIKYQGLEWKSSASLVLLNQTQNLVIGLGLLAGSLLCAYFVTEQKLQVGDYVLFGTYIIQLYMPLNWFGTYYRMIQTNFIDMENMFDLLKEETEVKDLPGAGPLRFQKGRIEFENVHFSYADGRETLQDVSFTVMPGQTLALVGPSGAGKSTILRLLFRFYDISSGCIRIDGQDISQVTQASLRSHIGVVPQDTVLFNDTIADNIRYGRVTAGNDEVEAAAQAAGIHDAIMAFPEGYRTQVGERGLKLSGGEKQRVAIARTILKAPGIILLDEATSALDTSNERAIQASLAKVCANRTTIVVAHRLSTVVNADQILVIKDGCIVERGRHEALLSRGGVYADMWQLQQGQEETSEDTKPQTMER
PG9 Ab binder – PG9 antibody binding by small molecule | TR-FRET gp120-PG9 antibody binding | inhibition, % at 6.7 µM | actives 0.43% (n = 360,000); in the data active = inhibition above about 8.5%
Exocytosis inh – blocks lytic granule exocytosis; inhibition, % at 10 µM; AID 651702; actives 0.66% (n = 360,000); TALL-104 LAMP-1 surface exposure, flow cytometry; cells stimulated with thapsigargin and PMA;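 active = inhibition above about 55%, limit read from the data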
rCAG binder – r(CAG) repeat RNA binding; inhibition, % at 3 µM; TO-PRO-1 dye displacement fluorescence; AID 651821; actives 1.3% (n = 370,000);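 active = inhibition above the plate cutoff, the mean of all test compounds on that plate plus 3 SD, cut at about 35% in these data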;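 note: 0% = DMSO alone and 100% = 100 µM mitoxantrone as full dye displacement; higher means more dye released from RNA so lower well fluorescence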
rCAG binder conf – r(CAG) RNA repeat binding, confirmation; actives 70% (n = 4,300); inhibition, % at 3 µM; shares compounds with rCAG binder; TO-PRO-1 dye displacement fluorescence;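 active = inhibition above a per-plate cutoff, the mean inhibition of sample wells plus 3 SD, cut at about 35% in these data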;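 note: loss of TO-PRO-1 fluorescence as compound displaces dye from 1x1 AA loop RNA; 0% = DMSO only wells and 100% = 100 µM mitoxantrone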
dCAG dye counter – disrupts DNA CAG TO-PRO-1 complex, flagging rCAG hits; inhibition, % at 3 µM; shares compounds with rCAG binder; d(CAG) DNA oligo TO-PRO-1 dye displacement, fluorescence; actives 94% (n = 4,300);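 active = inhibition above its plate's cutoff, the mean test-well inhibition plus 3 SD, cut at about 4.8% in these data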;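 note: 0% = DNA dye mix with DMSO and 100% = 100 µM mitoxantrone; hits displace the dye from DNA and so lower well fluorescence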
DNA CAG DR – counter-screen for rCAG binders: inhibitors of DNA CAG TO-PRO-1 complex | actives 20% (n = 250) | IC50, µM | DNA CAG/GTC duplex TO-PRO-1 dye displacement fluorescence | shares compounds with rCAG binder; in the data active = IC50 below about 10 µM
* marks the source's active call; other numbers are inactive results; i = inactive; . = no result given.

SMILES | ABCB6 inh MLPCN | PG9 Ab binder | Exocytosis inh | rCAG binder | rCAG binder conf | dCAG dye counter | others
O=C(NC1CCN(Cc2ccccc2)CC1)c1ccccc1NS(=O)(=O)c1ccc(F)c(F)c1 | 95 | 1 | -1 | 36* | 21 | 3
Cc1cccc(C)c1NC(=O)C(c1ccccc1)n1c(=O)c(-c2ccco2)nc2ccccc21 (stereo unspecified) | . | -3 | 1 | 31 | . | .
CCCc1nc2nc(C)c(NS(=O)(=O)c3ccc(F)cc3)c(=O)n2[nH]1 | 98 | -1 | 3 | 2 | . | .
N#C/C(=N\Nc1ccc(S(=O)(=O)N2CCOCC2)cc1)C(N)=S | 97 | -3 | -2 | 10 | . | .
CN1CCN(C(=O)c2cc3c(c(-c4cccc(-c5cc6ccccc6o5)c4)n2)[C@H](CCO)N(S(=O)C(C)(C)C)C3)CC1 (stereo partly specified) | 95 | 1 | 4 | 3 | . | .
Cc1ccc(C)c(S(=O)(=O)Nc2nc(C)c(C(=O)Nc3ccccc3)s2)c1 | 98 | 1 | -2 | 46* | 36* | 9.0*
COc1ccc(-c2noc(CNC(=O)c3ccc4c(c3)OCO4)n2)cc1 | 75 | 1 | -10 | 2 | . | .
O=C(Nc1ccc(-c2csc(Nc3ccc(Cl)cc3)n2)cc1)c1cccc(C(F)(F)F)c1 | . | 1 | . | 44* | 14 | 11*
COc1cc(C)ccc1S(=O)(=O)NC(=O)C1(C)CCN1C(=O)C1(c2ccc(Cl)cc2)CCC1 (stereo unspecified) | 100 | -1 | 8 | 42* | 30 | 5.4*
CCOC(=O)c1c2c(n(C)c1C)C(=O)C(=O)c1ccc(Br)cc1-2 | 98 | -1 | 2 | -1 | . | .
COc1ccc(C)cc1S(=O)(=O)N1CCCC(C(=O)N2CCN(c3ccccc3F)CC2)C1 (stereo unspecified) | 102 | -1 | 0 | -6 | . | .
COc1ccc(N2C(=O)c3n[nH]c(C)c3C2c2ccccc2)cc1 (stereo unspecified) | . | 2 | . | 3 | . | .
CC(C)(C)C1CCc2c(sc(NC(=O)C3CC=CCC3C(=O)O)c2C#N)C1 (stereo unspecified) | 105 | -3 | 0 | 80* | 72* | 36*
Cc1ccccc1/C=C1\SC(=S)N(/N=C/c2cc([N+](=O)[O-])ccc2O)C1=O | 105 | -2 | 7 | 37* | 34 | 10*
O=C(Nc1nc(-c2ccccc2)cs1)c1ccccc1NS(=O)(=O)c1ccc(F)cc1 | 90 | -4 | 3 | 89* | 89* | 70*
Cc1nc2ccc(NC(=O)c3cc([N+](=O)[O-])cc([N+](=O)[O-])c3Cl)cc2s1 | 100 | 0 | -1 | 94* | 55* | 22*
Cc1nc(-c2ccc(S(=O)(=O)Nc3cccc(S(N)(=O)=O)c3)s2)cs1 | 100 | 0 | 6 | 5 | . | .
Nc1ncc(Br)cc1S(=O)(=O)Nc1cc(C(F)(F)F)cc(C(F)(F)F)c1 | 99 | 1 | 2 | 81* | 65* | 27* | DNA CAG DR=i
COc1ccc(C(CNC(=O)c2[nH]c(C)c(C(C)=O)c2C)N2CCOCC2)cc1 (stereo unspecified) | 102 | 0 | 2 | 3 | . | .
Cc1ccc(S(=O)(=O)N2[C@@H](c3ccccc3)C(C(=O)O)=CC[C@H]2c2ccc(C(C)C)cc2)cc1 | 99 | 0 | -4 | 81* | 78* | 41*
NC(=O)N/N=C/c1cn(-c2ccccc2)nc1-c1cccs1 | 93 | -1 | 3 | 6 | . | .
O=C(NC(=S)Nc1ccc(S(=O)(=O)Nc2nccs2)cc1)c1ccccc1 | 96 | 0 | -8 | 41* | 37* | 8.9*
COC(=O)c1cc2c(c3c4cc(F)ccc4n(S(=O)(=O)c4cccc(C)c4)c13)C(=O)N(Cc1ccco1)C2 | . | 0 | . | 26 | . | .
Cc1cccc2sc(NNC(=O)c3cc(-c4cccs4)nc4ccccc34)nc12 | 100 | 2 | 13 | 38* | 36* | 16*
COc1ccc(Nc2nc3ccccc3nc2NS(=O)(=O)c2cccs2)cc1 | 101 | -1 | -2 | 42* | 74* | 36*
SMILES | ABCB6 inh MLPCN | PG9 Ab binder | Exocytosis inh | rCAG binder | rCAG binder conf | dCAG dye counter | others
CCc1nc2ccc(C(=O)NCCCN3CCN(c4ccccc4F)CC3)cc2nc1CC | 90 | -1 | 23 | -10 | . | .
COc1cc(OC)c(S(=O)(=O)Nc2ccc(C(=O)O)cc2)cc1S(=O)(=O)Nc1ccc(C(=O)O)cc1 | 96 | 1 | -4 | 8 | . | .
Cc1noc(NS(=O)(=O)c2ccc(NC(=O)c3cc(-c4ccccc4Cl)nc4ccccc34)cc2)c1C | 99 | 2 | 0 | 83* | 75* | 34* | DNA CAG DR=8.5*
COc1ccc([C@@H]2CC=C(C(=O)O)[C@H](c3ccc(Cl)cc3)N2S(=O)(=O)c2ccc(C)cc2)cc1OC | 99 | -1 | -7 | 57* | 34 | 9.3*
Cc1cc(C)c2c(N=NN3CCOCC3)[nH]nc2n1 | 92 | -3 | 40 | 0 | . | .
COc1ccc(C(=O)Nc2cccc(/C=C(\CCC(=O)O)c3nc4ccccc4s3)c2)cc1 | 98 | -1 | -1 | 62* | 76* | 38*
Cc1coc2c1C(=O)C(=O)c1c-2ccc2c1CCCC2(C)C | 110 | -1 | -2 | 43* | 23 | 13*
CC(C)C(=O)Nc1nnc(SCC(=O)NC2CCCC2)s1 | 93 | 0 | -5 | 2 | . | .
Cc1cccc(-c2n[nH]c(=S)n2/N=C/C=C/c2ccco2)c1 | 99 | 2 | 4 | 43* | 26 | 13*
CCn1nc(C(=O)Nc2ccc(S(=O)(=O)Nc3nccs3)cc2)c2ccccc2c1=O | 96 | -1 | -2 | 42* | 56* | 18*
O=C(CSC1=NS(=O)(=O)c2cc(Cl)ccc2N1)Nc1cccc(F)c1 | 104 | 0 | 4 | 60* | 42* | 12*
CCC1CCCCN1S(=O)(=O)c1ccc(NC(=O)CSc2ncccc2C(=O)O)cc1 (stereo unspecified) | 95 | -1 | 8 | 39* | 34 | 11*
CCOC(=O)C1=C(C)N(C)C(=O)NC1c1cc2c(cc1[N+](=O)[O-])OCO2 (stereo unspecified) | 110 | 0 | 2 | 7 | . | .
COC(=O)c1ccc(COC(=O)CNC(=O)c2ccc(C)s2)cc1 | 90 | 2 | 10 | 2 | . | .
O=C(CCN1C(=O)S/C(=C\c2ccccc2)C1=O)Nc1ccc(O)cc1C(=O)O | 100 | -3 | -1 | 46* | 33 | 8.4*
CCOC(=O)c1cc(C#N)c(SCC(=O)Nc2ccc(C(C)=O)cc2)[nH]c1=O | 102 | -1 | -13 | 43* | 44* | 10*
Cc1cccc2sc(NC(=O)c3ccc(NS(=O)(=O)c4cccs4)cc3)nc12 | 95 | 1 | 0 | 80* | 76* | 40*
O=C(O)c1c(C(=O)N2N=C3/C(=C/c4ccccc4)CCCC3C2c2ccccc2)cccc1[N+](=O)[O-] (stereo unspecified) | 96 | -1 | 5 | 35* | 56* | 17*

Screening results (PubChem BioAssay)
